A short description of assay [1]: NCI Yeast Anticancer Drug Screen. Data for the rad50 strain (AID 155).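 Note: 0% = growth of vehicle-only cultures of the same strain.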 Conditions: S. cerevisiae rad50 strain growth inhibition, active compounds read high. The essentials:
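Relative growth inhibition (compound vs vehicle) was measured in yeast with a defined repair-gene alteration.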

Assay [2] is described as follows: NCI Yeast Anticancer Drug Screen. Data for the mec2-1 strain (AID 157). Conditions: S. cerevisiae mec2-1 strain, active compounds read high. The essentials:
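Cells of the genetically defined mec2-1 yeast strain are incubated with test compound. Inhibition of growth is calculated against vehicle-treated controls.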

Assay [3] is described as follows: NCI Yeast Anticancer Drug Screen. Data for the sgs1 mgt1 strain (AID 161).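 Note: 0% = growth of cultures given vehicle only.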 Conditions: S. cerevisiae sgs1 mgt1 strain, active compounds read high. The essentials: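 Read-out: growth inhibition vs vehicle controls. Cells: mutant yeast strain deficient in DNA damage repair.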
A short description of assay [4]: NCI Yeast Anticancer Drug Screen. Data for the cln2 rad14 strain (AID 165).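 Note: 0% = growth equal to vehicle treated cultures.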 Conditions: S. cerevisiae cln2 rad14 strain, active compounds read high. The essentials:
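The screen exposed genetically defined yeast (cln2 rad14) to test compounds and scored growth inhibition relative to vehicle-treated controls.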

Assay [5] in a line: NCI Yeast Anticancer Drug Screen. Data for the bub3 strain (AID 167). Conditions: S. cerevisiae bub3 mutant strain, active compounds read high. The essentials:
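Screening used yeast with an engineered genetic alteration affecting cell cycle control. Compound-exposed cultures were compared with vehicle cultures, and reduced growth was taken as inhibition.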

Assay [6] can be described thus: NCI Yeast Anticancer Drug Screen. Data for the mlh1 rad18 strain (AID 175). Particulars: S. cerevisiae mlh1 rad18 strain growth inhibition, active compounds read high. The essentials: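 Compound-treated yeast growth, normalised to vehicle controls. Strain bears defined DNA repair mutations.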
Where [7] appears, read: at 5.0 µM (retest, dose inferred, filed as 0.5).
Setting [8] is: at 50.0 µM (retest, dose inferred, filed as 5.0).

The panel holds about 79,000 compounds, 15% with a hit somewhere; the sample as a whole holds those more often. Values without a mark were called inactive. The source made the active and inactive calls. Cut-off read from the data, not from the text of the source: active = growth inhibition above about 70%; inactive = the rest.

For the molecule `COc1ccc(C(=O)Nc2ccc(O)c(=O)cc2)cc1`, the growth inhibition in assay [1] (setting [7]) was 2%; in assay [1] (setting [8]) it was 42%; in assay [1] (at 50.0 µM), 93.5% (active); in assay [2] (setting [7]), 38%; in assay [2] (setting [8]), 59%; in assay [2] (at 50.0 µM), 17.8%. In addition, the growth inhibition is 25% in assay [3] (setting [7]); 66% in assay [3] (setting [8]); 73.3% (active) in assay [3] (at 50.0 µM); 14% in assay [4] (setting [7]); 2% in assay [4] (setting [8]); -60.6% in assay [4] (at 50.0 µM). Also, the growth inhibition in assay [5] (setting [7]) was 16%; in assay [5] (setting [8]) it was 15%; in assay [5] (at 50.0 µM), 87.4% (active); in assay [6] (setting [7]) it was 21%; in assay [6] (setting [8]) it was 77% (active); in assay [6] (at 50.0 µM), 55.6%.

Take `COc1cc(/C=C(/C)C[N+](=O)[O-])ccc1O`: the growth inhibition in assay [1] (setting [7]) is 54%; in assay [1] (setting [8]) it was 99% (active); in assay [1] (at 50.0 µM), 99.5% (active); in assay [2] (setting [7]), 23%; in assay [2] (setting [8]), 99% (active); in assay [2] (at 50.0 µM), 99.8% (active). In addition, the growth inhibition in assay [3] (setting [7]) is 15%; in assay [3] (setting [8]), 93% (active); in assay [3] (at 50.0 µM), 99.8% (active); in assay [4] (setting [7]) it was 13%; in assay [4] (setting [8]), 99% (active); in assay [4] (at 50.0 µM), 98.8% (active). Moreover, the growth inhibition in assay [5] (setting [7]) is 36%; in assay [5] (setting [8]), 99% (active); in assay [5] (at 50.0 µM) it was 98.8% (active); in assay [6] (setting [7]), 25%; in assay [6] (setting [8]), 99% (active); in assay [6] (at 50.0 µM), 99.5% (active).

`Nc1ccc2c(c1)[nH]c(=O)c1cccc(Cl)c12`: the growth inhibition in assay [1] (setting [7]) was -32%; in assay [1] (setting [8]), 89% (active); in assay [1] (at 50.0 µM) it was 96.1% (active); in assay [2] (setting [7]), -34%; in assay [2] (setting [8]), 88% (active); in assay [2] (at 50.0 µM), 55.3%. The growth inhibition is -39% in assay [3] (setting [7]); 80% (active) in assay [3] (setting [8]); 61.2% in assay [3] (at 50.0 µM); -31% in assay [4] (setting [7]); 94% (active) in assay [4] (setting [8]); 63.9% in assay [4] (at 50.0 µM). Moreover, the growth inhibition in assay [5] (setting [7]) is -52%; in assay [5] (setting [8]) it was 90% (active); in assay [5] (at 50.0 µM) it was 32.5%; in assay [6] (setting [7]), -40%; in assay [6] (setting [8]) it was 95% (active); in assay [6] (at 50.0 µM), 93.1% (active).

As for `CCCCn1cnc2c(SCc3ccc(F)cc3)nc(N)nc21`, the growth inhibition in assay [1] (setting [7]) was -1%; in assay [1] (setting [8]), 48%; in assay [1] (at 50.0 µM), 46.3%; in assay [2] (setting [7]), 1%; in assay [2] (setting [8]) it was 59%; in assay [2] (at 50.0 µM), 46.6%. Also, the growth inhibition in assay [3] (setting [7]) is -3%; in assay [3] (setting [8]), 16%; in assay [3] (at 50.0 µM), 39.1%; in assay [4] (setting [7]), -15%; in assay [4] (setting [8]), 49%; in assay [4] (at 50.0 µM), 44.8%. Also, the growth inhibition in assay [5] (setting [7]) was 0%; in assay [5] (setting [8]), 45%; in assay [5] (at 50.0 µM), 90.1% (active); in assay [6] (setting [7]), 0%; in assay [6] (setting [8]), 30%; in assay [6] (at 50.0 µM), 66.9%.

On to `CN(C)C(=O)c1ccc(SC(=S)NCc2ccccc2)cc1`, for which the growth inhibition was 11% in assay [1] (setting [7]); 99% (active) in assay [1] (setting [8]); 98.5% (active) in assay [1] (at 50.0 µM); 0% in assay [2] (setting [7]); 100% (active) in assay [2] (setting [8]); 97% (active) in assay [2] (at 50.0 µM). The growth inhibition in assay [3] (setting [7]) was 3%; in assay [3] (setting [8]) it was 98% (active); in assay [3] (at 50.0 µM), 97.8% (active); in assay [4] (setting [7]), 7%; in assay [4] (setting [8]) it was 99% (active); in assay [4] (at 50.0 µM) it was 96.2% (active). The growth inhibition in assay [5] (setting [7]) was -11%; in assay [5] (setting [8]) it was 99% (active); in assay [5] (at 50.0 µM) it was 81% (active); in assay [6] (setting [7]), 24%; in assay [6] (setting [8]), 42%; in assay [6] (at 50.0 µM), 98.8% (active).

Regarding `O=c1cccccc1[O-].O=c1cccccc1[O-].O=c1cccccc1[O-].[Sm+3]`, the growth inhibition in assay [1] (setting [7]) was 33%; in assay [1] (setting [8]), 33%; in assay [1] (at 50.0 µM), 91.7% (active); in assay [2] (setting [7]) it was 19%; in assay [2] (setting [8]), 19%; in assay [2] (at 50.0 µM) it was 92.5% (active). For the same molecule, the growth inhibition in assay [3] (setting [7]) was 21%; in assay [3] (setting [8]), 21%; in assay [3] (at 50.0 µM) it was 90.5% (active); in assay [4] (setting [7]) it was 17%; in assay [4] (setting [8]) it was 17%; in assay [4] (at 50.0 µM), 90.2% (active). Also, the growth inhibition is 11% in assay [5] (setting [7]); 11% in assay [5] (setting [8]); 93% (active) in assay [5] (at 50.0 µM); 14% in assay [6] (setting [7]); 14% in assay [6] (setting [8]); 90.4% (active) in assay [6] (at 50.0 µM).

With `Cc1cccc2cc3c(cc12)c(C)cc1ccccc13`, the growth inhibition is -4% in assay [1] (setting [7]); 6% in assay [1] (setting [8]); 64.4% in assay [1] (at 50.0 µM); -6% in assay [2] (setting [7]); -9% in assay [2] (setting [8]); 75.1% (active) in assay [2] (at 50.0 µM). Further, the growth inhibition in assay [3] (setting [7]) was -4%; in assay [3] (setting [8]) it was 30%; in assay [3] (at 50.0 µM) it was 53%; in assay [4] (setting [7]), -1%; in assay [4] (setting [8]) it was 1%; in assay [4] (at 50.0 µM), 51%. Moreover, the growth inhibition was -22% in assay [5] (setting [7]); -12% in assay [5] (setting [8]); 61% in assay [5] (at 50.0 µM); -17% in assay [6] (setting [7]); 2% in assay [6] (setting [8]); 63.6% in assay [6] (at 50.0 µM).

On to `C=CCC(O)C(=O)OC1CC(C)CCC1C(C)(C)c1ccccc1` (stereo not given), for which the growth inhibition in assay [1] (setting [7]) is -1%; in assay [1] (setting [8]) it was 99% (active); in assay [1] (at 50.0 µM), 99% (active); in assay [2] (setting [7]), 6%; in assay [2] (setting [8]), 99% (active); in assay [2] (at 50.0 µM) it was 99.2% (active). The growth inhibition in assay [3] (setting [7]) was 8%; in assay [3] (setting [8]) it was 99% (active); in assay [3] (at 50.0 µM), 99.5% (active); in assay [4] (setting [7]), -6%; in assay [4] (setting [8]) it was 98% (active); in assay [4] (at 50.0 µM) it was 98.8% (active). Besides, the growth inhibition is 8% in assay [5] (setting [7]); 98% (active) in assay [5] (setting [8]); 99.4% (active) in assay [5] (at 50.0 µM); 9% in assay [6] (setting [7]); 98% (active) in assay [6] (setting [8]); 99.2% (active) in assay [6] (at 50.0 µM).

As to `N[C@H](C(=O)O)[C@@H]1CC(Cl)=NO1`, the growth inhibition in assay [1] (setting [7]) was 63%; in assay [1] (setting [8]), 97% (active); in assay [1] (at 50.0 µM), 83.7% (active); in assay [2] (setting [7]), 98% (active); in assay [2] (setting [8]), 96% (active); in assay [2] (at 50.0 µM) it was 89.8% (active). Moreover, the growth inhibition in assay [3] (setting [7]) is 59%; in assay [3] (setting [8]), 96% (active); in assay [3] (at 50.0 µM), 84.5% (active); in assay [4] (setting [7]), 68%; in assay [4] (setting [8]), 96% (active); in assay [4] (at 50.0 µM) it was 85.2% (active). Further, the growth inhibition in assay [5] (setting [7]) is 68%; in assay [5] (setting [8]) it was 97% (active); in assay [5] (at 50.0 µM) it was 88.5% (active); in assay [6] (setting [7]), 86% (active); in assay [6] (setting [8]) it was 97% (active); in assay [6] (at 50.0 µM) it was 84.8% (active).

As to `Nc1nc2c(ccc3ccccc32)s1`, the growth inhibition in assay [1] (setting [7]) was -3%; in assay [1] (setting [8]) it was 36%; in assay [1] (at 50.0 µM), 66%; in assay [2] (setting [7]), -17%; in assay [2] (setting [8]), 37%; in assay [2] (at 50.0 µM) it was 50.6%. Also, the growth inhibition in assay [3] (setting [7]) is 6%; in assay [3] (setting [8]), 54%; in assay [3] (at 50.0 µM) it was 67.5%; in assay [4] (setting [7]), 14%; in assay [4] (setting [8]), 33%; in assay [4] (at 50.0 µM), 61.2%. Also, the growth inhibition in assay [5] (setting [7]) is -22%; in assay [5] (setting [8]) it was 52%; in assay [5] (at 50.0 µM) it was 56.9%; in assay [6] (setting [7]), 1%; in assay [6] (setting [8]) it was 72% (active); in assay [6] (at 50.0 µM), 57.6%.

These data come from PubChem BioAssay (NCI).
